Assay [1] can be described thus: NCI Yeast Anticancer Drug Screen. Data for the rad50 strain (AID 155).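 Further: 0% = growth of vehicle-only cultures of the same strain.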 Conditions: S. cerevisiae rad50 strain growth inhibition, active compounds read high. Summed up: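 A DNA repair-deficient yeast mutant serves as the test organism; compound-induced growth inhibition is calculated against vehicle-treated cells.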
Assay [2] in a line: NCI Yeast Anticancer Drug Screen. Data for the mec2-1 strain (AID 157). The note with it: S. cerevisiae mec2-1 strain, active compounds read high. The gist of the method:
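Compounds were applied to mec2-1 yeast cells. Their growth was then compared with that of vehicle-treated cultures to give growth inhibition.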

A short description of assay [3]: NCI Yeast Anticancer Drug Screen. Data for the sgs1 mgt1 strain (AID 161).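 Further: 0% = growth of cultures given vehicle only.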 The note with it: S. cerevisiae sgs1 mgt1 strain, active compounds read high. The gist of the method:
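Compounds are added to genetically altered yeast, and growth is compared with cultures given vehicle alone to give percent inhibition.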

The nature of assay [4]: NCI Yeast Anticancer Drug Screen. Data for the cln2 rad14 strain (AID 165).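 Further: 0% = growth equal to vehicle treated cultures.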 The note with it: S. cerevisiae cln2 rad14 strain, active compounds read high. The gist of the method:
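Strain: cln2 rad14 yeast, altered in cell cycle control and DNA damage repair. Read-out: growth inhibition vs vehicle.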

Assay [5] can be described thus: NCI Yeast Anticancer Drug Screen. Data for the bub3 strain (AID 167). The note with it: S. cerevisiae bub3 mutant strain, active compounds read high. Summed up:
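Inhibition values come from growth of compound-treated mutant yeast normalised to vehicle-treated controls.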

Assay [6] can be described thus: NCI Yeast Anticancer Drug Screen. Data for the mlh1 rad18 strain (AID 175). Conditions: S. cerevisiae mlh1 rad18 strain growth inhibition, active compounds read high. The gist of the method: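 A repair-deficient yeast strain is exposed to test compound, and growth is scored relative to vehicle-treated controls.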
The mark [7] stands for this setting: at 5.0 µM (retest, dose inferred, filed as 0.5).
[8] abbreviates: at 50.0 µM (retest, dose inferred, filed as 5.0).

Structures are written as SMILES. About 79,000 compounds went through this panel and 15% of them were active in at least one assay; those are over-represented in the sample as a whole. Unmarked numbers belong to inactive results. Active and inactive are the calls of the source. No stated cut-off is given here; in the data, active means growth inhibition above about 70%; inactive means the rest.

As to `O=S(=O)(Nc1ccccc1)c1ccccc1C#Cc1ccccc1`, the growth inhibition is -3% in assay [1] (setting [7]); 91% (active) in assay [1] (setting [8]); 89.8% (active) in assay [1] (at 50.0 µM); -2% in assay [2] (setting [7]); 92% (active) in assay [2] (setting [8]); 79.2% (active) in assay [2] (at 50.0 µM). The growth inhibition in assay [3] (setting [7]) was 10%; in assay [3] (setting [8]), 93% (active); in assay [3] (at 50.0 µM), 86.9% (active); in assay [4] (setting [7]), -70%; in assay [4] (setting [8]), 92% (active); in assay [4] (at 50.0 µM), 74.3% (active). In addition, the growth inhibition in assay [5] (setting [7]) was 2%; in assay [5] (setting [8]) it was 64%; in assay [5] (at 50.0 µM), 89.8% (active); in assay [6] (setting [7]), 3%; in assay [6] (setting [8]) it was 95% (active); in assay [6] (at 50.0 µM) it was 91.5% (active).

Turning to `Oc1ccc(Br)cc1-c1nc2cc(Cl)c(Cl)cc2nc1-c1cc(Br)ccc1O`, the growth inhibition was 48% in assay [1] (setting [7]); 80% (active) in assay [1] (setting [8]); 81.2% (active) in assay [1] (at 50.0 µM); 46% in assay [2] (setting [7]); 85% (active) in assay [2] (setting [8]); 86.3% (active) in assay [2] (at 50.0 µM). Besides, the growth inhibition in assay [3] (setting [7]) was 44%; in assay [3] (setting [8]), 88% (active); in assay [3] (at 50.0 µM) it was 88.6% (active); in assay [4] (setting [7]), 47%; in assay [4] (setting [8]), 91% (active); in assay [4] (at 50.0 µM), 86.1% (active). For the same compound, the growth inhibition in assay [5] (setting [7]) is 45%; in assay [5] (setting [8]), 86% (active); in assay [5] (at 50.0 µM), 81.7% (active); in assay [6] (setting [7]) it was 48%; in assay [6] (setting [8]), 90% (active); in assay [6] (at 50.0 µM), 80.7% (active).

For the compound `CC(/C=C/c1ccc(Cl)c(Cl)c1)=N\NC(N)=S`, the growth inhibition in assay [1] (setting [7]) is 37%; in assay [1] (setting [8]), 69%; in assay [1] (at 50.0 µM) it was 61.2%; in assay [2] (setting [7]), 31%; in assay [2] (setting [8]), 73% (active); in assay [2] (at 50.0 µM), 53.5%. Besides, the growth inhibition in assay [3] (setting [7]) is 48%; in assay [3] (setting [8]) it was 76% (active); in assay [3] (at 50.0 µM), 82.9% (active); in assay [4] (setting [7]), 39%; in assay [4] (setting [8]) it was 41%; in assay [4] (at 50.0 µM), 77.2% (active). The growth inhibition in assay [5] (setting [7]) is 29%; in assay [5] (setting [8]), 82% (active); in assay [5] (at 50.0 µM) it was 64.4%; in assay [6] (setting [7]), 61%; in assay [6] (setting [8]) it was 81% (active); in assay [6] (at 50.0 µM) it was 80% (active).

Take `Oc1ccc(-c2ccccc2)cc1O`: the growth inhibition was 23% in assay [1] (setting [7]); 99% (active) in assay [1] (setting [8]); 76.1% (active) in assay [1] (at 50.0 µM); 13% in assay [2] (setting [7]); 100% (active) in assay [2] (setting [8]); 82% (active) in assay [2] (at 50.0 µM). Also, the growth inhibition was 12% in assay [3] (setting [7]); 99% (active) in assay [3] (setting [8]); 89% (active) in assay [3] (at 50.0 µM); -3% in assay [4] (setting [7]); 99% (active) in assay [4] (setting [8]); 1.55% in assay [4] (at 50.0 µM). Also, the growth inhibition in assay [5] (setting [7]) is -6%; in assay [5] (setting [8]) it was 99% (active); in assay [5] (at 50.0 µM), 46.5%; in assay [6] (setting [7]), 27%; in assay [6] (setting [8]) it was 99% (active); in assay [6] (at 50.0 µM) it was 81.4% (active).

Consider `CCOC(=O)/C=C\c1c(Cl)n(-c2ccccc2)c(=O)n(-c2ccccc2)c1=O`, for which the growth inhibition in assay [1] (setting [7]) was 31%; in assay [1] (setting [8]), 98% (active); in assay [1] (at 50.0 µM) it was 87.7% (active); in assay [2] (setting [7]), 24%; in assay [2] (setting [8]) it was 99% (active); in assay [2] (at 50.0 µM) it was 90.5% (active). The growth inhibition in assay [3] (setting [7]) is 23%; in assay [3] (setting [8]), 99% (active); in assay [3] (at 50.0 µM), 89.8% (active); in assay [4] (setting [7]), 26%; in assay [4] (setting [8]), 99% (active); in assay [4] (at 50.0 µM), 90.3% (active). In addition, the growth inhibition was 31% in assay [5] (setting [7]); 99% (active) in assay [5] (setting [8]); 85.6% (active) in assay [5] (at 50.0 µM); 27% in assay [6] (setting [7]); 98% (active) in assay [6] (setting [8]); 92.3% (active) in assay [6] (at 50.0 µM).

Regarding `COc1ccc2c3c(c4cc(OC)c(OC)cc4c2c1)CN1CCC[C@H]1[C@@H]3O`, the growth inhibition in assay [1] (setting [7]) was 19%; in assay [1] (setting [8]) it was 99% (active); in assay [1] (at 50.0 µM), 89.4% (active); in assay [2] (setting [7]), 7%; in assay [2] (setting [8]), 99% (active); in assay [2] (at 50.0 µM), 90.6% (active). Besides, the growth inhibition in assay [3] (setting [7]) was 97% (active); in assay [3] (setting [8]) it was 98% (active); in assay [3] (at 50.0 µM), 91.1% (active); in assay [4] (setting [7]), 90% (active); in assay [4] (setting [8]) it was 97% (active); in assay [4] (at 50.0 µM), 88.2% (active). In addition, the growth inhibition in assay [5] (setting [7]) was 95% (active); in assay [5] (setting [8]), 98% (active); in assay [5] (at 50.0 µM), 89.7% (active); in assay [6] (setting [7]), 98% (active); in assay [6] (setting [8]), 97% (active); in assay [6] (at 50.0 µM), 89.2% (active).

With `Nc1nc(Cl)cc(NCC2(CO)CC(CCCc3ccccc3)C2)n1` (configuration not stated), the growth inhibition in assay [1] (setting [7]) is 25%; in assay [1] (setting [8]), 26%; in assay [1] (at 50.0 µM), -8.3%; in assay [2] (setting [7]), 10%; in assay [2] (setting [8]), 7%; in assay [2] (at 50.0 µM) it was -6.6%. The growth inhibition in assay [3] (setting [7]) was 6%; in assay [3] (setting [8]), 12%; in assay [3] (at 50.0 µM), -26.5%; in assay [4] (setting [7]), 13%; in assay [4] (setting [8]), 12%; in assay [4] (at 50.0 µM), -1.55%. In addition, the growth inhibition in assay [5] (setting [7]) is 15%; in assay [5] (setting [8]) it was 17%; in assay [5] (at 50.0 µM), -8.75%; in assay [6] (setting [7]) it was 23%; in assay [6] (setting [8]) it was 22%; in assay [6] (at 50.0 µM) it was -48.1%.

Turning to `Cc1ccc(Sc2ccc3ccccc3n2)cc1`, the growth inhibition is 2% in assay [1] (setting [7]); -34% in assay [1] (setting [8]); 36% in assay [1] (at 50.0 µM); -3% in assay [2] (setting [7]); 46% in assay [2] (setting [8]); 37.5% in assay [2] (at 50.0 µM). Moreover, the growth inhibition in assay [3] (setting [7]) was 15%; in assay [3] (setting [8]) it was 37%; in assay [3] (at 50.0 µM), 50.2%; in assay [4] (setting [7]), -18%; in assay [4] (setting [8]) it was -24%; in assay [4] (at 50.0 µM) it was 50.2%. Moreover, the growth inhibition in assay [5] (setting [7]) was 1%; in assay [5] (setting [8]), 30%; in assay [5] (at 50.0 µM), 67%; in assay [6] (setting [7]) it was 0%; in assay [6] (setting [8]), 18%; in assay [6] (at 50.0 µM), 2.25%.

In the case of `C/C(CCC(=O)O)=N/Nc1ccc(C(=O)O)cc1`, the growth inhibition is 11% in assay [1] (setting [7]); 74% (active) in assay [1] (setting [8]); 66% in assay [1] (at 50.0 µM); 0% in assay [2] (setting [7]); 71% (active) in assay [2] (setting [8]); 5.4% in assay [2] (at 50.0 µM). Moreover, the growth inhibition in assay [3] (setting [7]) was 1%; in assay [3] (setting [8]), 64%; in assay [3] (at 50.0 µM), 17.9%; in assay [4] (setting [7]) it was 7%; in assay [4] (setting [8]), 91% (active); in assay [4] (at 50.0 µM), 5.85%. Besides, the growth inhibition is 2% in assay [5] (setting [7]); 91% (active) in assay [5] (setting [8]); 31.4% in assay [5] (at 50.0 µM); 5% in assay [6] (setting [7]); 89% (active) in assay [6] (setting [8]); 23.7% in assay [6] (at 50.0 µM).
